# Measured values from PubChem BioAssay (NCATS).
# Records with an inconclusive call do not appear. Calls of active or inactive are those of the source. Unless noted, the call rests on the fitted dose curve; in most records, active means well fitted curve in the direction sought with a large enough effect; inconclusive means small, poorly fitted or top-dose-only effect, or another doubt; inactive means no such curve, though single readings can be large; an effect the other way counts as inactive or inconclusive.
# Experiments:
# [1] = molecular target: Lysosomal acid glucosylceramidase (Homo sapiens) (UniProt P04062); assay: Glucocerebrosidase-p2 (AID 348; in the data active means potency below about 10 µM; further: potency means the concentration at half of the fitted maximal effect); conditions: purified GBA, blue fluorogenic substrate, 40 min
# In short: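 Normal human glucocerebrosidase (0.2 nM) with blue fluorogenic substrate (80 uM final) in citrate/phosphate pH 5.9 with 10mM sodium taurocholate, 0.01% tween-20; 40 min RT, NaOH/glycine stop; fluorescence Ex 365/Em 440; AC50 from a titration from 0.6 nM upwards.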
# [2] = AP1 Signaling Pathway (AID 357; active means well fitted curve in either direction with a large enough effect, not every such curve was filed as active;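 further: ME-180 reporter cells stimulated with EGF at its EC50 level; on the % scale 0 is the no-effect control and ±100 the full control effect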); conditions: ME-180 AP-1-bla reporter, EGF-induced, beta-lactamase ratio, 5 h; at 7.69 µM (top of the series) unless noted
# In short: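 Modulation of EGF-driven AP-1 transcription was assessed with a beta-lactamase reporter in ME-180 cells. Compound and EC50 EGF were co-incubated 5 hours at 37 °C before 2.5-hour CCF4 loading at room temperature and dual-emission reading.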
# [3] = molecular target: Cytochrome P450 1A2 (Homo sapiens) (UniProt P05177); assay: p450-cyp1a2 (AID 410; calls by dose curve; further: potency means the concentration at half of the fitted maximal effect;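 on activity change, negative = inhibition: -100% = full effect of reference inhibitor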); conditions: recombinant CYP1A2, luciferin-ME demethylation, luminescence; series mostly up to 57 µM
# In short: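 Read-out is luminescence from luciferin produced by CYP1A2 demethylation of Luciferin-ME (100uM, at Km). Detection reagent stopped the 60 min NADPH-dependent reaction; signals were normalized to 57 uM furafylline.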
# [4] = NFAT Signaling Pathway (AID 444; active means well fitted curve in either direction with a large enough effect, not every such curve was filed as active;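 further: carbachol stimulus at about its EC50 of 1 µM final; on the % scale 0 is the no-effect control and ±100 the full control effect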); conditions: Jurkat NFAT-bla M1, carbachol, beta-lactamase ratio, 5 h; at 7.69 µM (top of the series) unless noted
# In short: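 Read-out: CCF4 FRET ratio (460 nm/530 nm) after 1 h RT dye loading, used for %activity and AC50 from titration series. Cells: Jurkat NFAT-β-lactamase/M1 line, treated with compound plus 1 uM carbachol for 5 h, 37 °C.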
# [5] = Stat Signaling Pathway (AID 446; active means well fitted curve in either direction with a large enough effect, not every such curve was filed as active;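 further: ME-180 cervical cancer cells given 40 pM IL-6 alongside compound; SIE-controlled beta-lactamase reporter measured as 460/530 nm FRET emission ratio; on the % scale 0 is the no-effect control and ±100 the full control effect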); conditions: ME-180 (cervical carcinoma) SIE beta-lactamase reporter, IL-6 stimulated, 5 h; at 7.69 µM (top of the series) unless noted
# In short: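 Overnight-plated ME-180 cells bearing a STAT Inducible Element beta-lactamase reporter; 5 h co-exposure to compound and 40 pM IL-6; values normalized to 300 pM IL-6 and 125 nM JAK inhibitor controls.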
# [6] = molecular target: Glucocorticoid receptor (Homo sapiens) (UniProt P04150); assay: GR-GFP Redistribution (AID 450;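 active means compounds whose dose series gives a full or clear partial fitted curve of increased nuclear translocation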; further: potency means the concentration at half of the fitted maximal effect); conditions: U2OS GR-GFP nuclear translocation, laser cytometry, 2 h
# [7] = molecular target: Glucocorticoid receptor (Homo sapiens) (UniProt P04150); assay: GR-EFC Redistribution (AID 451; calls by dose curve; further: potency means the concentration at half of the fitted maximal effect); conditions: CHO-K1 GR-EFC translocation, beta-gal luminescence, 2 h
# In short: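 Translocation of GR-ED fusion to nuclear EA restores b-gal, read by luminescence after 1 h room-temperature detection. Engineered CHO-K1 biosensor cells, 1,000/well, exposed 2 h at 37 C to titrations up to 46 uM final.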
# [8] = molecular target: Mitogen-activated protein kinase 10 (Mus musculus) (UniProt Q61831); assay: JNK3 AlphaScreen Assay (AID 530; active means well fitted curve in either direction with a large enough effect, not every such curve was filed as active;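 further: kinase came from lysate of stimulated human HepG2 cells; signal reports phosphorylation of biotinylated GST-cJun 1-79 at Ser73 with 10 µM ATP; on the % scale 0 is the no-effect control and ±100 the full control effect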); conditions: JNK3 lysate, c-Jun phosphorylation; series mostly up to 57.1 µM
# In short: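 Kinase buffer: 20 mM Tris-HCl pH 7.6, 10 mM MgCl2, 1 mM DTT, 0.1 mM Na3VO4, 0.01% Tween-20; ATP 10 uM. Substrate biotin-GST-cJun(1-79), enzyme from activated HepG2 lysates. Detection by Ser73 phospho-antibody AlphaScreen.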
# [9] = molecular target: 3',5'-cyclic-AMP phosphodiesterase 4B (Homo sapiens) (UniProt Q07343); assay: qHTS Assay for Inhibitors of PDE-IV (AID 607; active means well fitted activation curve with a large enough effect in the main read-out, with a control signal flat, not every such curve was filed as active; further: % of control where 0% means no effect); conditions: HEK293 ACTOne CNG channel cells, membrane potential fluorescence; series mostly up to 22.9 µM
# In short: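 Live HEK293 cells with a modified cyclic nucleotide-gated (CNG) channel report intracellular cAMP via membrane-potential dye fluorescence (ex 535/em 590 nm). Endogenous PDE-IV was targeted. Compounds were tested at up to 22.9 uM final; RO 20-1724 100 uM served as control.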
# [10] = molecular target: Cytochrome P450 3A4 (Homo sapiens) (UniProt P08684); assay: qHTS Assay for Inhibitors and Substrates of Cytochrome P450 3A4 (AID 884); conditions: recombinant CYP3A4, Luciferin-PPXE luminescence; series mostly up to 57.1 µM; further: potency means the concentration at half of the fitted maximal effect; nearly all actives have a fitted effect of over 50% in size
# In short: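 Luminescent readout of luciferin produced by CYP3A4 (20 nM) dealkylation of Luciferin-PPXE, 25 uM (its KM). NADPH-driven reaction ran 60 min at RT after 10 min compound preincubation; data scaled to 57 uM ketoconazole as 100% inhibition.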
# [11] = molecular target: Cytochrome P450 3A4 (Homo sapiens) (UniProt P08684); assay: qHTS Assay for Activators of Cytochrome P450 3A4 (AID 885); conditions: recombinant CYP3A4, Luciferin-PPXE luminescence, 60 min; series mostly up to 57.1 µM; further: nearly all actives have a fitted effect of over 65% in size
# In short: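 Using 20nM recombinant human CYP3A4 in potassium phosphate (200mM), substrate Luciferin-PPXE at 25uM, luminescent luciferin detection followed a 60-min RT NADPH reaction; data scaled to 57 uM ketoconazole.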
# [12] = qHTS Assay for Lipid Storage Modulators (AID 1519; calls by dose curve); conditions: Drosophila S3 cells, BODIPY lipid droplet/cell ratio, laser cytometry, cells loaded with oleic acid; for activity change, negative = inhibition: at 57.5 µM (top of the series)
# In short: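 Cells seeded at 5,000 per well were treated with compounds over a concentration series and loaded with oleic acid (400 uM, as added). Lipid droplet fluorescence (488 nm excitation, 500-530 nm channel) was read by laser-scanning cytometry and normalized to 20 uM Triacsin C.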
# [13] = molecular target: Dual specificity protein kinase CLK4 (Homo sapiens) (UniProt Q9HAZ1); assay: qHTS Assay for Inhibitors of CDC-like Kinase 4 (ADP-Glo Assay) (AID 1771); conditions: recombinant CLK4, ADP-Glo luminescence; series mostly up to 80 µM; further: nearly all actives have a fitted effect of over 70% in size; further: potency means the concentration at half of the fitted maximal effect
# In short: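 In this ADP-Glo format, 1 uM ATP and 100 uM RS peptide served as substrates for 25 nM Clk4 in Mg2+/EGTA/DTT/Triton buffer; reactions ran 1 hr at room temperature before luminescent ADP quantification.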
# [14] = molecular target: Ubiquitin carboxyl-terminal hydrolase 1 (Homo sapiens) (UniProt O94782); assay: Inhibitors of USP1/UAF1: Pilot qHTS (AID 504865); conditions: purified USP1/UAF1, Ub-rhodamine cleavage fluorescence; series mostly up to 54.9 µM;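 further: rhodamine fluorescence freed from ubiquitin-rhodamine substrate followed over time; top concentration of the series differs between compounds; on the % scale 0 is the no-effect control and ±100 the full control effect; nearly all actives have a fitted effect of over 35% in size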
# In short: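 USP1/UAF1 complex at 1 nM preincubated 15 min at room temperature with compound, then Ub-Rho substrate added at 150 nM final. Fluorescence (480/540 nm) read kinetically in 50 mM HEPES pH 7.8, 0.5 mM EDTA, 1 mM TCEP, 0.1 mg/ml BSA, 0.01% Tween-20.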
# [15] = Primary qHTS for small molecule stabilizers of the endoplasmic reticulum resident proteome: Secreted ER Calcium Modulated Protein (SERCaMP) assay (AID 1508630); conditions: SH-SY5Y GLuc-SERCaMP (Gaussia luciferase released on ER calcium loss) secretion, thapsigargin, luminescence; series mostly up to 38.4 µM; further: on the % scale 0 is the no-effect control and ±100 the full control effect
# In short: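 The SH-SY5Y reporter protocol was run at 3 concentrations up to 38.3 uM (primary) or 11 concentrations (follow-up): 16 h compound, 100 nM thapsigargin for 4 h, then extracellular luciferase luminescence.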
# [16] = molecular target: Dual specificity protein kinase CLK4 (Homo sapiens) (UniProt Q9HAZ1); assay: qHTS Assay for Inhibitors of CDC-like Kinase 4 (ADP-FP Assay) (AID 1795); conditions: Transcreener ADP fluorescence polarization; series mostly up to 50 µM;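 further: recombinant human CLK4 phosphorylating RS repeat peptide at 1 µM ATP; on the % scale 0 is the no-effect control and ±100 the full control effect; nearly all actives have a fitted effect of over 60% in size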
# In short: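 Recombinant Clk4 (6.25 nM) phosphorylated 100 uM RS repeat peptide with 1 uM ATP in 25 mM Tris pH 7.5, 10 mM MgCl2, 0.5 mM EGTA, 2.5 mM DTT, 0.01% Triton X-100 for 1 h. ADP was detected by Transcreener ADP2 competitive fluorescence polarization after 30 min at room temperature.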
# [17] = molecular target: Cytochrome P450 2C9 (Homo sapiens) (UniProt P11712); assay: qHTS Assay for Inhibitors and Substrates of Cytochrome P450 2C9 (AID 883); conditions: recombinant CYP2C9, luciferin-H luminescence, 60 min; series mostly up to 57.1 µM; further: on the % scale 0 is the no-effect control and ±100 the full control effect; nearly all actives have a fitted effect of over 60% in size
# In short: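 Luminescent read-out of deoxyluciferin hydroxylation, normalized to 57uM sulphaphenazole (AC100). Reaction: 10nM enzyme, 100uM Luciferin-H (equal to KM), 25mM KPO4, 10 min compound preincubation, then 60 min with NADPH regeneration, both at 37C.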
# [18] = molecular target: Cytochrome P450 2D6 (Homo sapiens) (UniProt P10635); assay: qHTS Assay for Inhibitors and Substrates of Cytochrome P450 2D6 (AID 891); conditions: recombinant CYP2D6, luciferin-ME EGE luminescence; series mostly up to 57.1 µM;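 further: luciferin methyl ether substrate demethylated by CYP2D6 with NADPH regeneration; on the % scale 0 is the no-effect control and ±100 the full control effect; nearly all actives have a fitted effect of over 60% in size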
# In short: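 Luminescent read-out of luciferin formed by 5 nM human CYP2D6 demethylating 30 uM Luciferin-ME EGE (Km level) over 60 min at room temperature after NADPH regeneration addition. Data normalized to full inhibition by 1.43 uM quinidine.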
# [19] = measured here: cell count channel max response
# [20] = measured here: lipid channel max response
# Cytochrome P450 1A2 (Homo sapiens), sequence (P05177 whole entry, looked up): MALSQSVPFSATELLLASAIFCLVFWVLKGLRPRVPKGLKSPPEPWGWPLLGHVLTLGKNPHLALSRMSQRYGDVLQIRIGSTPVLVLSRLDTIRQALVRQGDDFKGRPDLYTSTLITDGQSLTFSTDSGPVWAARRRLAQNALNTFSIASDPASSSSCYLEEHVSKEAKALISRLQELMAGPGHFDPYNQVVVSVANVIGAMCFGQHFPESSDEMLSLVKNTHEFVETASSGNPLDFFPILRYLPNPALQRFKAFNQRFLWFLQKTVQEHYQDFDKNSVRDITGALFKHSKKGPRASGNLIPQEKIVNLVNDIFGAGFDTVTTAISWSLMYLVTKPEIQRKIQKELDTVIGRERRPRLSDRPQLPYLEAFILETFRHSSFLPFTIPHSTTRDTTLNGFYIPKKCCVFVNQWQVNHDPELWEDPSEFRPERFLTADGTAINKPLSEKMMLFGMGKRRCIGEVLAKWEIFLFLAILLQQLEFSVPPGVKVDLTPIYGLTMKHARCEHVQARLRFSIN
# Ubiquitin carboxyl-terminal hydrolase 1 (Homo sapiens), sequence (O94782 whole entry, looked up): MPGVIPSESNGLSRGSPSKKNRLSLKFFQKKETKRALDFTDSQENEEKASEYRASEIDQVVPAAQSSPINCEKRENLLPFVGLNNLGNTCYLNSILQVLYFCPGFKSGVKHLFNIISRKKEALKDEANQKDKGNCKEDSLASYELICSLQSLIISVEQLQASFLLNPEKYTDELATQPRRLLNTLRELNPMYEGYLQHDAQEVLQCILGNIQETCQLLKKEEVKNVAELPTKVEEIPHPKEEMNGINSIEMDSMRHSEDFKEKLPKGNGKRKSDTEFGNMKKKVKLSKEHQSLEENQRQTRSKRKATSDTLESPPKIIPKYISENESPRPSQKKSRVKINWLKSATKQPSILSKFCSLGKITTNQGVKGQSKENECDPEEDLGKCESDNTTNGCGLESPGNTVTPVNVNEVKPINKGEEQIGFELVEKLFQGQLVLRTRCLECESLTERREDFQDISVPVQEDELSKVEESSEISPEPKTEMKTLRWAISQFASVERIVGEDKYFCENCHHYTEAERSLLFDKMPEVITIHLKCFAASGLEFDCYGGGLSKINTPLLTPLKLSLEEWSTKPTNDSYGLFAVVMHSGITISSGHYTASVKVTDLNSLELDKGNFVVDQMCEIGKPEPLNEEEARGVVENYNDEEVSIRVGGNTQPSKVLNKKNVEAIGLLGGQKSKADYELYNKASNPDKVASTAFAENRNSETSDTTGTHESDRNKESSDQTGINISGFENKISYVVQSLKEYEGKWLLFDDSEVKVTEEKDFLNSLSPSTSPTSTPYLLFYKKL
# Cytochrome P450 3A4 (Homo sapiens), sequence (P08684 whole entry, looked up): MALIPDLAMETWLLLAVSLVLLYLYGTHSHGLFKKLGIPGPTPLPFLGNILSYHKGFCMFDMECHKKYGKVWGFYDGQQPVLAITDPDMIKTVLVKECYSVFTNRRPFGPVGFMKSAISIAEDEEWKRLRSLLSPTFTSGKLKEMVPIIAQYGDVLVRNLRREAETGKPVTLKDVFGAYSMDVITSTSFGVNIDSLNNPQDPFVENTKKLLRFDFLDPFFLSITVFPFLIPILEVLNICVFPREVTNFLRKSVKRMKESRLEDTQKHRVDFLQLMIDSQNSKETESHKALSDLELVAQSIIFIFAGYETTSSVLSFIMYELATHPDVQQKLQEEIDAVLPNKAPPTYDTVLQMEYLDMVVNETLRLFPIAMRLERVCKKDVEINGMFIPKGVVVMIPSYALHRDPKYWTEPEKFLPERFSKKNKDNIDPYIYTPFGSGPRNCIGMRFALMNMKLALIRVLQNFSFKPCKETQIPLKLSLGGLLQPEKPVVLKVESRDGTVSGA
# Dual specificity protein kinase CLK4 (Homo sapiens), sequence (Q9HAZ1 whole entry, looked up): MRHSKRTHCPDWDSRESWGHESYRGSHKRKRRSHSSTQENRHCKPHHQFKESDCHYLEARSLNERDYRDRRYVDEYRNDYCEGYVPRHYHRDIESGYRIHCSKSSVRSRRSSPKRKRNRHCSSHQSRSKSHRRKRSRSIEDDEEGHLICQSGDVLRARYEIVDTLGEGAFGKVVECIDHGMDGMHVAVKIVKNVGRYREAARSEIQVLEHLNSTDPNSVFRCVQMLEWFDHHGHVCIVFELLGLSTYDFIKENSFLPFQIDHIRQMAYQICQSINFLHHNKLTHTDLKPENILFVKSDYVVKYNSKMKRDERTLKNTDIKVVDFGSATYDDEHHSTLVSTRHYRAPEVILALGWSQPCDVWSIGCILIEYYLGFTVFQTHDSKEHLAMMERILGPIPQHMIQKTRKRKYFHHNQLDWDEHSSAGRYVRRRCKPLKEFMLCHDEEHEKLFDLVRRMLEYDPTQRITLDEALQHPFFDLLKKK
# Glucocorticoid receptor (Homo sapiens), sequence (P04150 whole entry, looked up, the tested form may be a part): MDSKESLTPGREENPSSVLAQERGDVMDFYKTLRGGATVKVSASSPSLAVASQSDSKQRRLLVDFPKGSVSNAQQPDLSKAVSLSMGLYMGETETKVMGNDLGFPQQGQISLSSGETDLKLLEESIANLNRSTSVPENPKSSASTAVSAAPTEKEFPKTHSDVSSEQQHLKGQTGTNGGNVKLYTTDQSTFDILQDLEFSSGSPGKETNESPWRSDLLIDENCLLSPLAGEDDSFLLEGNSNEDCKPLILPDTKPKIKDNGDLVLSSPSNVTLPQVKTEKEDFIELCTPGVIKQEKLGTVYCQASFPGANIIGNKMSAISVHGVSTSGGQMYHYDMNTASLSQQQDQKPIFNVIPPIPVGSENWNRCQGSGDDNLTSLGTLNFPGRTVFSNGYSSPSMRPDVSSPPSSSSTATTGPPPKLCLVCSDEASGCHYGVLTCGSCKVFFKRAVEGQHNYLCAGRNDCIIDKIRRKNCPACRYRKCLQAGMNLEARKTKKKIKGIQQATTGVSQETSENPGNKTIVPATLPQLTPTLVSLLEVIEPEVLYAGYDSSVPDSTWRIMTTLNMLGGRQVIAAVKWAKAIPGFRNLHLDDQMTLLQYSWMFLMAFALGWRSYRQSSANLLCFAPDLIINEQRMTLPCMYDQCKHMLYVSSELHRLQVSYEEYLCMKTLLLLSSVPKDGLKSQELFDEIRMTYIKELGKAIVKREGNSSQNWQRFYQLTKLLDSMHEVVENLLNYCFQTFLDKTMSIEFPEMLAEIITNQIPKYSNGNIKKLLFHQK
# Lysosomal acid glucosylceramidase (Homo sapiens), sequence (P04062 whole entry, looked up): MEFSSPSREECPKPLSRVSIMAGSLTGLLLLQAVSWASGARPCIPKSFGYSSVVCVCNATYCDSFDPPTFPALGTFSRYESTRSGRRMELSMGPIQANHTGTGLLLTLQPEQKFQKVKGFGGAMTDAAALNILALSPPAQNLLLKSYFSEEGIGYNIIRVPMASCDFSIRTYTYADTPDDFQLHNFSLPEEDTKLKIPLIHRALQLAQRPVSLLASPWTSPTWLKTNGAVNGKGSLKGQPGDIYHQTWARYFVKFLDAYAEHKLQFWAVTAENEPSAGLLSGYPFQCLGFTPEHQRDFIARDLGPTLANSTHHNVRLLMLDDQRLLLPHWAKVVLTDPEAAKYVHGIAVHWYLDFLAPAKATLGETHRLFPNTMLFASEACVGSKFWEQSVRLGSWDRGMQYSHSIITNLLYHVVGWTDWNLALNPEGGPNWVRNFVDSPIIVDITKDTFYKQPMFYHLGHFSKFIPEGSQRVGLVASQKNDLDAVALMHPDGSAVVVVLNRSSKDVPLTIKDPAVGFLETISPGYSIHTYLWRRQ
# 3',5'-cyclic-AMP phosphodiesterase 4B (Homo sapiens), sequence (Q07343 whole entry, looked up): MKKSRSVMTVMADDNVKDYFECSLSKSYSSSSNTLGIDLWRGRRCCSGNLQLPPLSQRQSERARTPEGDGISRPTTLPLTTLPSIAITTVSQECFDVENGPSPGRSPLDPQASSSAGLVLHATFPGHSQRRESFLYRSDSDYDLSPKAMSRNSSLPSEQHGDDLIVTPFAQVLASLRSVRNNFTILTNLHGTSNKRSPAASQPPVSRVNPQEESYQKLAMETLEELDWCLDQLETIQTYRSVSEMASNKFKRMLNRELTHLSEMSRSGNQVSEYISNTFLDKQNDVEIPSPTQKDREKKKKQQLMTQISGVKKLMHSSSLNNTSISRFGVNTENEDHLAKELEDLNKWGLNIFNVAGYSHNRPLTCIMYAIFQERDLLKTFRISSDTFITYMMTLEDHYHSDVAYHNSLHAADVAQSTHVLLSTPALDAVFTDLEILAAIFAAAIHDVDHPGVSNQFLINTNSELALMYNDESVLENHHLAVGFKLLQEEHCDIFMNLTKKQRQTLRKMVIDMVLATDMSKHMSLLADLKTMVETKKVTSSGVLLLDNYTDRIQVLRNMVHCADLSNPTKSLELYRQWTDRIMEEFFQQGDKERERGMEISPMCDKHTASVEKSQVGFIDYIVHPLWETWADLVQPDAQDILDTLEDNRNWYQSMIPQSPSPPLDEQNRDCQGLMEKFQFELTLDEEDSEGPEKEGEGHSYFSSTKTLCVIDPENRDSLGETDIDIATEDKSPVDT
# Cytochrome P450 2D6 (Homo sapiens), sequence (P10635 whole entry, looked up): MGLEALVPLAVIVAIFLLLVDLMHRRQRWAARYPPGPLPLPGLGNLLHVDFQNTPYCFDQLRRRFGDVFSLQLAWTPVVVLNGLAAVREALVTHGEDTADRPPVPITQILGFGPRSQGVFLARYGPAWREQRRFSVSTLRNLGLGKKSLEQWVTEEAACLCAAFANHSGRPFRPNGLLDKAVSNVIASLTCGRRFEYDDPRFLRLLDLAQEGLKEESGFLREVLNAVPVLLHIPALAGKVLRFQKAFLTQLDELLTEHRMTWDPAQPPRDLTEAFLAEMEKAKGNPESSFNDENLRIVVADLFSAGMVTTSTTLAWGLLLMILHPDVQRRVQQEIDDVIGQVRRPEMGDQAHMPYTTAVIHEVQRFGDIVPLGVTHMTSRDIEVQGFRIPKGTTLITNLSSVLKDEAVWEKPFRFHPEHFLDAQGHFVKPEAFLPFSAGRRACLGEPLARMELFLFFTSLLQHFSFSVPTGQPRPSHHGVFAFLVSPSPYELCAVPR
Structure (SMILES),Potency [1],"activity change, negative = inhibition [2]",Potency [3],"activity change, negative = inhibition [4]","activity, negative = inhibition [5]",Potency [6],Potency [7],outcome [8],Potency [9],Potency [10],Potency [11],"activity change, negative = inhibition [12]","max response [12, 19] [%]","max response [12, 20] [%]",Potency [13],Potency [14],Potency [15],Potency [16],Potency [17],Potency [18]
Fc1ccc(Nc2ccnc(-c3ccoc3)n2)cc1,> 11.4 µM (inactive),-6.54% (inactive),1 µM (active),6.01% (inactive),8.8% (inactive),> 46 µM (inactive),> 46 µM (inactive),inactive,inactive,7.94 µM (active),inactive,8.99% (inactive),9.29,17.6,inactive,inactive,inactive,–,–,–
COc1ccccc1-c1ccc2ncnc(NC3CCNCC3)c2c1,> 11.4 µM (inactive),–,–,5.17% (inactive),3.74% (inactive),> 46 µM (inactive),> 46 µM (inactive),inactive,inactive,–,–,4.79% (inactive),10.6,12.3,inactive,inactive,inactive,inactive,–,–
COCCNc1nc(-c2ccccc2Cl)nc2ccccc12,11 µM (inactive),-0.0888% (inactive),0.126 µM (active),7.18% (inactive),-3.65% (inactive),> 46 µM (inactive),> 46 µM (inactive),inactive,–,–,inactive,3.23% (inactive),2.91,4.03,8.91 µM (active),inactive,inactive,–,–,–
Cc1cnc(CNc2cc(-c3cccc(NS(C)(=O)=O)c3)ncn2)cn1,> 11.4 µM (inactive),20.7% (inactive),–,-0.447% (inactive),-0.385% (inactive),> 46 µM (inactive),> 46 µM (inactive),inactive,inactive,–,–,5.3% (inactive),37.3,40.2,15.8 µM (active),inactive,inactive,–,–,–
COc1ccc(-n2c(=O)c(-c3cccs3)nc3cnc(N(C)C)nc32)cc1,> 11.4 µM (inactive),-10.2% (inactive),inactive,-4.88% (inactive),-9.54% (inactive),> 9.22 µM (inactive),> 46 µM (inactive),inactive,–,–,–,7.83% (inactive),19,25.4,inactive,–,inactive,inactive,inactive,inactive
COc1cccc(Nc2ncc3nc(C)c(=O)n(C)c3n2)c1,> 11.4 µM (inactive),-0.695% (inactive),1 µM (active),-5.64% (inactive),-12.2% (inactive),> 9.22 µM (inactive),> 46 µM (inactive),inactive,inactive,–,–,-0.403% (inactive),5.56,2.52,–,inactive,inactive,inactive,–,–
